HT1080NT lethal: qHTS for induction of synthetic lethality in tumor cells producing 2HG: qHTS for the HT-1080-NT fibrosarcoma cell line | HT-1080-NT fibrosarcoma viability, CellTiter-Glo ATP luminescence, 48 h | Potency, µM (titrated, usually from 46.1 µM), for inactives: at the highest dose activity, negative = less viability, actives largely listed as cytotoxic | 360,000 compounds, 1.6% hits;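 further: NT is the 2HG producing partner of a matched IDH1 knockdown line; potency means the concentration at half of the fitted maximal effect; 0% = DMSO-treated cells and -100% = media-only wells without cells; nearly all actives have a fitted effect of over 55% in size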
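Toxicity toward the 2HG-producing NT line was scored as %Activity, normalised to DMSO and no-cell wells, from CellTiter-Glo luminescence after 48 hours' treatment.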
HT1080 IDH1KD tx: qHTS for induction of synthetic lethality in tumor cells producing 2HG: qHTS for the HT-1080-IDH1KD cell line. 360,000 compounds, 2% hits. HT-1080 IDH1 knockdown viability, ATP luminescence, 48 h. Potency, µM (top dose mostly 46.1 µM), inactives show at the highest dose activity, negative = toxicity, usual class: cytotoxic;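 further: potency means the concentration at half of the fitted maximal effect; 0% = DMSO wells and -100% = cell-free medium wells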
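Knockdown cells (IDH1KD HT-1080) received compounds 2 h after plating at 750 cells/well and were kept 48 h at 37 °C in 5% FBS RPMI. A CellTiter-Glo luminescence read gave % activity for curve fitting.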
TDP1 cell CPT: qHTS for Inhibitors of human tyrosyl-DNA phosphodiesterase 1 (TDP1): qHTS in cells in presence of CPT | chicken DT40 Tdp1-/-;hTDP1 cells + 20 nM CPT, ATP luminescence, 48 h | 420,000 compounds, 12% hits | Potency, µM (doses to about 46.2 µM), for the others: at the top dose activity change, negative = growth inhibition, hits mostly inhibitors; further: potency means the concentration at half of the fitted maximal effect; nearly all actives have a fitted effect of over 55% in size
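Chicken DT40 Tdp1-/- cells stably complemented with human TDP1 were seeded at 400 cells/well in medium containing 20 nM camptothecin, exposed to pin-transferred compounds, and grown at 37 °C for at least 48 hr. Viability was read as ATP luminescence.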
DT40 TDP1 no CPT: qHTS for Inhibitors of human tyrosyl-DNA phosphodiesterase 1 (TDP1): qHTS in cells in absence of CPT | DT40 Tdp1-/- hTDP1 cells, no CPT, ATP luminescence, 48 h | Potency, µM (series often up to 46.2 µM), for inactives: top-dose activity change, negative = growth inhibition, most hits filed as inhibitors | 420,000 compounds, 15% hits | AID 686978, 2013; further: potency means the concentration at half of the fitted maximal effect; nearly all actives have a fitted effect of over 55% in size
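Compound effects on proliferation are scored in DT40 Tdp1-/-;hTDP1 cells in the absence of CPT. ATP levels (CellTiter-Glo luminescence) are recorded after a ≥48 hr, 37 °C incubation.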
IL-1B inflam inh: qHTS for Inhibitors of Inflammasome Signaling: IL-1-beta AlphaLISA Primary Screen | THP-1 LPS/ATP IL-1B secretion, AlphaLISA, 16 h; active compounds read low | activity change, % at 57.5 µM | 360,000 compounds, 4.7% hits; in the data active means activity change below about -50%; inconclusive means mostly about -30% to -49%
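THP-1 cells pretreated 1 hr with compounds (up to 57.5 uM final), then stimulated with LPS (250 ng/mL final) plus ATP (1.25 mM final); secreted IL-1B measured by AlphaLISA after 16 hr, decreased signal indicating inhibition.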
Starred values were filed as active, the others as inactive; ? = inconclusive; nt = not tested or not shown; [ ] = another dose, or the depositor's remark. In the library only some 19% were active in any assay of this set; here they are far more common. Unless noted, the call rests on the fitted dose curve; in most records, active means well fitted curve in the direction sought with a large enough effect; inconclusive means small, poorly fitted or top-dose-only effect, or another doubt; inactive means no such curve, though single readings can be large; an effect the other way counts as inactive or inconclusive. Unless noted, on the % scale 0 is the no-effect control and ±100 the full control effect.

SMILES | HT1080NT lethal | HT1080 IDH1KD tx | TDP1 cell CPT | DT40 TDP1 no CPT | IL-1B inflam inh
O=C(Nc1ccccc1)Nc1ccc(Nc2ccccc2)cc1 | -16% | -2% | ? | 7.3µM* | -20
CC1CCc2c(sc(NC(=O)CN3CCN(C(=O)c4ccco4)CC3)c2C#N)C1 (stereo not drawn) | 0% | -3% | 18µM* | 26µM* | -8
CN(C)CCCNC(=O)CC(c1ccccc1)c1ccccc1O (stereo not drawn) | 13% | 21% | 4% | -14% | 0
CCC1C(=O)NCCN1Cc1ccc2c(c1)CN(Cc1cccc(OC)c1)CCO2 (stereo not drawn) | nt | nt | 12%[9.04 µM] | -4% | nt
O=C(CCl)N(c1ccccc1)C1CCCCC1 | 5.2µM* | 3.3µM* | 2.6µM* | 2.9µM* | -101*
CN(C)c1ccc(-c2csc(C(O)c3ccc(F)cc3)n2)cc1 (stereo not drawn) | -5% | -15% | ? | ? | -19
Cc1cccc(NC(=O)CCN2C(=O)c3cccc([N+](=O)[O-])c3C2=O)c1 | 12% | 21% | 1% | 18% | 16
Cc1nc2ccc(S(=O)(=O)NC(CC(C)C)C(=O)NCc3ccc(Cl)cc3)cc2s1 (stereo not drawn) | nt | nt | ? | -62% | nt
CC(=O)OCC(=O)Nc1ccc([N+](=O)[O-])cc1Cl | 7% | 2% | 22% | 10% | -5
CN1CCN(Cc2nc3ccccc3c(=O)n2Cc2nc(-c3ccc([N+](=O)[O-])cc3)cs2)CC1 | 21µM* | 21µM* | 18µM* | 5.8µM* | -97*
CCc1ccc(CN2C(=O)c3ccccc3C2C(=O)NC2CCCCCC2)cc1 (stereo not drawn) | nt | nt | 0% | -25% | nt
CCc1cccc(CC)c1NC(=S)NCCc1ccc(O)c(O)c1 | -1% | -8% | 23µM* | ? | ?
COc1ccc(Oc2ccc(/C=N/NC(=O)c3cccnc3)cc2[N+](=O)[O-])cc1 | ? | ? | ? | 21µM* | ?
Cc1cc(=O)[nH]c(NN=C2C3CC4CC(C3)CC2C4)n1 | 0% | -2% | -4% | 17% | 30
Cc1ccc(COc2ccc(/C=N/O)cc2)cc1 | 5% | 3% | -29% | ? | -9
Cc1ccc(NC(=O)CN2CCN(CCN=CC3=C(O)CC(c4ccc(C)cc4)CC3=O)CC2)cc1 (stereo not drawn) | -3% | -4% | -2% | -13% | -19
CC1(C)CC(=O)C(C(C2=C(O)CC(C)(C)CC2=O)c2cccs2)C(=O)C1 (stereo not drawn) | -1% | -12% | ? | ? | -96*
CC(C)c1ccc(NC(=O)C(c2ccc3c(c2)OCO3)N2CCN(C(=O)c3ccco3)CC2)cc1 (stereo not drawn) | -8% | -3% | ? | ? | -24
O=C(CSc1ncnc2sc3c(c12)CCCC3)N1CCC(c2noc3ccc(F)cc23)CC1 | 4% | 21% | 11µM* | 10µM* | 4
CC(Oc1nc2c(c(=O)n(C)c(=O)n2C)n1C)C1CCCCC1 (stereo not drawn) | 10% | 17% | 23µM* | 16µM* | 0
Cc1csc(=O)n1CC(=O)OCC(=O)Nc1ccc(C(N)=O)cc1 | 0% | -2% | -7% | 6.5µM* | 0
Cc1ccc(NC(=O)Cc2n[nH]c(=O)c3ccccc23)cc1S(=O)(=O)N1CCCCCC1 | -2% | -9% | ? | 16µM* | -9
O=C(COc1ccc(Cl)cc1Cl)N/N=C/c1ccc[nH]1 | 1% | -1% | ? | ? | -8
Cc1cc2cc(CCNC(=O)C(=O)c3c[nH]c4ccccc34)c(=O)[nH]c2cc1C | ? | 13µM* | 15µM* | 18µM* | -56*
Clc1cccc(-c2ccc(/C=N/n3cnnc3)o2)c1 | -1% | 17%[9.24 µM] | 3% | -2% | -54*
